An excerpt weighted towards active compounds, which were near 0.52% of everything screened.
Sa helicase inh: blocks Staphylococcus aureus DNA helicase | purified S. aureus helicase, fluorescence unwinding assay | inhibition, % (test concentration not listed) | 0.05% of 120,000 active | AID 485395; in the data active means inhibition above about 25%, passing the limit was not always enough
Sa growth inh: inhibitors of Staphylococcus aureus growth at 42 °C. S. aureus RN4220 growth, OD600, 20 h; stronger effect = lower value. relative growth, % (test concentration not listed). 0.53% of 170,000 active;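 active means relative growth at most 50% at the other temperature and 20+ points below 30 °C, or under 10% at both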
Of the large screens only hits and unclear results are named; the others gave an inactive call.

CCOC(=O)c1cn(C2CC2)c2c(F)c(F)c(F)cc2c1=O	none
CCC1OC(=O)[C@H](C)C(=O)[C@H](C)[C@@H](OC2O[C@H](C)C[C@H](N(C)C)[C@H]2O)[C@](C)(OC)C[C@@H](C)C(=O)[C@H](C)[C@H]2N(CCCCn3cnc(-c4cccnc4)c3)C(=O)OC12C (some centres undefined)	Sa growth inh -1.0 (no result: Sa helicase inh)
CCOC(=O)c1c(C)[nH]c(C)c1S(=O)(=O)NCC(=O)Nc1ccc(C)c(N(C)C)c1	none (no result: Sa helicase inh)
O=C(Nc1cccc(Cl)c1)c1c(NC(=O)C(F)(F)F)sc2c1CCCC2	Sa growth inh -1.2 (no result: Sa helicase inh)
CCc1ccc2oc(-c3ccc(NC(=O)c4cccc(Cl)c4Cl)cc3)nc2c1	none (no result: Sa helicase inh)
COc1ccc(-c2coc3cc(OC)cc(O)c3/c2=N\N)cc1	none
CCCN(C(=O)Cc1c(C(=O)O)[nH]c2ccc(Cl)cc12)c1ccc(OCC)cc1	Sa growth inh 29 (no result: Sa helicase inh)
CCCNc1ccccc1N	Sa growth inh 6.7
c1ccc(-c2nn(-c3ccccc3)c3c2cnc2ccccc23)cc1	none
CC(=O)NCCCCCCNC(C)=O	Sa growth inh 21 (no result: Sa helicase inh)
O=C(Nc1ccccc1)Nc1ccc2nnsc2c1	Sa growth inh 2.4 (no result: Sa helicase inh)
Cc1ccc(-c2nnc3c4ccccc4c(C)nn23)cc1S(=O)(=O)NC(C)C	none
O=C1NC2(CCN(C(=O)Nc3ccccc3)CC2)Oc2ccccc21	none
CC1(C)S[C@@H]2[C@H](NC(=O)[C@H](NC(=O)N3CCNC3=O)c3ccccc3)C(=O)N2C1C(=O)O (some centres undefined)	Sa growth inh -1.3 (no result: Sa helicase inh)
CO/N=C1\CN(c2nc3c(cc2F)c(=O)c(C(=O)O)cn3C2CC2)CC1CN (centres undefined)	Sa growth inh -1.0 (no result: Sa helicase inh)
Cc1noc(C)c1S(=O)(=O)N1c2ccccc2CC1C (centres undefined)	none
Fc1ccc(Nc2nc3nonc3nc2Nc2cccc(C(F)(F)F)c2)cc1	Sa growth inh -1.0 (no result: Sa helicase inh)
Cc1cc(C(=O)Nc2ccc(C(C)C)cc2)n(-c2ccccc2)n1	none
C=CCn1c(O)c(N=O)c2ccccc21	none
CC(=O)Nc1cc(OC(C)=O)c2nonc2c1OC(C)=O	Sa growth inh 0.9
CN1C(=O)C=CC1=O	none
Cc1ccc(CSc2ncc(C(F)(F)F)cc2Cl)cc1	none (no result: Sa helicase inh)
COc1ccc(S(=O)(=O)Nc2ccccc2C(=O)NCc2ccco2)cc1OC	none
Cc1nc2c(-c3ccccc3)c(C)nn2c(C)c1CCC(=O)NCc1ccc(Cl)cc1	none (no result: Sa helicase inh)
CCOC(=O)C1CCCN(C(=O)c2ccccc2OCC)C1 (centres undefined)	none
O=C1CN(/N=C/c2ccc([N+](=O)[O-])o2)C(=O)N1	none (no result: Sa helicase inh)
O=C(Nc1c[nH]c2ccccc12)N1CCCc2ccccc21	none
CCn1c(-c2ccc(F)cc2)csc1=Nc1cc(OC)c(Cl)cc1OC	none
CCc1ccc[n+](OC(=O)N(CC)CC)c1	Sa growth inh 0.1
COC(=O)CSc1ncnc2ccsc12	none (no result: Sa helicase inh)
O=C(Nc1c[nH]c2ccccc12)N1CCOCC1	Sa growth inh 3.5
Cc1nc2cccnc2n1-c1ccc(CC(=O)N2CCc3ccccc32)cc1	none
Cc1nc2c3c(-c4ccccc4)nc(N4CCCCCC4)nc3nn2c(C)c1CCC(=O)O	none
O=C(Nc1cccc(C(F)(F)F)c1)Nc1ccc2snnc2c1	Sa growth inh 9.9 (no result: Sa helicase inh)
O=C1NC(=S)S/C1=C\C=C\c1ccccc1	Sa growth inh 6.9
CS(=O)(=O)C1=NN2C(=N)/C(=C\c3ccc(-c4ccc(Cl)cc4)o3)C(=O)N=C2S1	none
O=C(Nc1nc2ccccc2[nH]1)C1CC(=O)N(CCc2ccccc2)C1 (centres undefined)	none
O=C(Nc1cccc(Cl)c1Cl)c1ccc2c(c1)N(Cc1cccc(Cl)c1)C(=O)c1ccccc1S2(=O)=O	none (no result: Sa helicase inh)
CCc1cc(=O)oc2c(O)c(O)ccc12	none
Cc1ccc(CNC(=O)C2CCN(S(=O)(=O)c3cn(C)cn3)CC2)cc1	none (no result: Sa helicase inh)
COc1ccc2cc(CN(Cc3nnnn3Cc3ccccc3)C3CCCC3)c(=O)[nH]c2c1	none
CC(C)CNC(=O)c1ccccc1S(=O)(=O)N1CCCCC1	Sa growth inh 49
CCc1ccc(NS(=O)(=O)c2cccs2)cc1	none
CCc1nnc(NC(=O)c2ccc(S(=O)(=O)N(C)C)cc2)o1	none
CCc1nnc(NC(=O)c2ccc(S(=O)(=O)N3CC(C)CC(C)C3)cc2)o1 (centres undefined)	Sa growth inh 9.0
CCc1c(C)sc2c1CCN(Cc1ccccc1C#N)C2c1ccccc1 (centres undefined)	none (no result: Sa helicase inh)
O=C(O)c1ccc(CN2CCCCC2)cc1	none
COCCN(CCOC)c1ncnc2c1c(-c1ccccc1)cn2-c1ccc(C)c(Cl)c1	none (no result: Sa helicase inh)
COc1cc(C(=O)Oc2cc(C)cc(C)c2)cc(OC)c1OC	none (no result: Sa helicase inh)
O=C(O)CCc1ccc(-c2cccs2)o1	none
Cc1cc(C)cc(Nc2cc(C)nc(-n3nc(C)cc3C)n2)c1	Sa growth inh -0.7
Cc1ccc(S(=O)(=O)N2CCc3cc(C(=O)Nc4ccc(C)c(C)c4)ccc32)cc1	none (no result: Sa helicase inh)
NC(=O)C1CCN(c2ncnc3nc[nH]c23)CC1	none
CC1Cc2ccccc2N1C(=O)Nc1c[nH]c2ccccc12 (centres undefined)	none
Cc1cc(-c2ccc(S(=O)(=O)NCCN3CCCC3)s2)n[nH]1	none
CS(=O)(=O)c1ccc([C@@H](O)[C@@H](COC(=O)CN)NC(=O)C(Cl)Cl)cc1	none (no result: Sa helicase inh)
Cc1ccc(C)n1-c1ccc(C(=O)OCc2nc3ccsc3c(=O)[nH]2)cc1	Sa growth inh 48
Oc1ccccc1C(Nc1ccccn1)c1ccc2cccnc2c1O (centres undefined)	Sa growth inh 4.8
CCN1/C(=C\C=C2C(=O)OC(C)(C)OC2=O)Sc2ccccc21	none
COC(=O)c1nc2ccccc2n1Cc1ccc(C)cc1	Sa growth inh 45
O=C(CCN1CCCCC1)c1ccccc1	none
CC(=O)Nc1ccc(C(=O)OCC(=O)NCc2ccccc2Cl)cc1	none
CC(=O)Oc1ccccc1C(=O)Nc1ccc(OC(F)F)cc1	Sa growth inh 4.2
O=C(CN1C(=O)c2cccnc2Oc2ccc(Cl)cc21)N1CCCCC1	none
CC1(C)[C@H](C(=O)O)N2C(=O)C[C@H]2S1(=O)=O	none (no result: Sa helicase inh)
N#CSc1sc(N)nc1-c1ccccc1	Sa growth inh 0.1
O=c1cc(C(F)(F)F)[nH]c2c(OC(F)(F)F)cccc12	Sa growth inh 3.4 (no result: Sa helicase inh)
CC(=O)OCCNc1cc(Cl)c2noc3c2c1C(=O)c1ccccc1-3	none
O=C(CSc1ccc(Cl)cc1)c1ccc[nH]1	none
Cc1cc(C)n(CCCNC(=O)CSc2ccc(S(=O)(=O)N(C)C3CCCCC3)cn2)n1	none
CCc1nn2cc(-c3ccc(C)cc3)nc2s1	none
O=S(=O)(Nc1ccccc1Cl)c1ccc2[nH]c(=S)oc2c1	none
CC(C)(C)c1ccc(C(=O)Nc2ccc(S(N)(=O)=O)cc2)cc1	Sa growth inh 2.7
COc1ccc(OC)c(CCNc2nc3cc(OC)c(OC)cc3c3nc(-c4cccnc4)nn23)c1	none (no result: Sa helicase inh)
Oc1ccc2c(c1)c(-c1ccccc1)nn2-c1ccccc1	Sa growth inh 20
CC(=O)NC1=CC(=O)c2nonc2C1=O	Sa growth inh -0.7
CCCN(CCC)Cn1nc(-c2ccc3c(c2)OCO3)oc1=S	Sa growth inh 39
COc1nonc1NC(C)=O	none
Cc1oc(-c2cccc(Br)c2)nc1CN1CCC(C(=O)NC2CCCCC2)CC1	none

Screens as filed in PubChem BioAssay.
